Where “and” joins values, the source holds several entries; their conditions need not be identical. Equal values may be shown once. Inconclusive results are not listed. Where a call stands in place of a potency, no number is given. Some structures have more than one record in an assay (separate samples or runs), and their calls can disagree. Calls of active or inactive are those of the source. Unless noted, the call rests on the fitted dose curve.
Test system: not listed separately
Test: p53 small molecule agonists, cell-based qHTS assay (AID 1963582; active means well fitted activation curve with a large enough effect in the signal ratio in the repeat runs, not every such curve was filed as active; the % refers to the signal ratio)
Details: HCT-116 p53RE-bla reporter, beta-lactamase FRET ratio, 16 h; series mostly up to 66 µM
Method in brief: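 16 h compound exposure (37 C) of p53 response element–bla cells, preceded by 5 h recovery at 37 C/5% CO2; read-out via LiveBLAzer B/G FRET substrate, 2 h RT, fluorescence intensity.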
Potency means the concentration at half of the fitted maximal effect.

SMILES | Potency
CCCCCCCCCCCCN | inactive
CC(O)CC(C)(C)O (configuration not stated) | inactive
CCNc1ccccc1 | inactive
Nc1ccc(O)c(C(=O)O)c1 | inactive
O=C1CCc2ccccc2O1 | inactive
CC(=O)CCC=C(C)C | inactive
CCO[Si](CCCNC(N)=O)(OCC)OCC | inactive
C=C(C)C(=O)OCCOC(=O)C(=C)C | inactive
CC1(C)NC(=O)N(c2ccc([N+](=O)[O-])c(C(F)(F)F)c2)C1=O | inactive
O=S(=O)(O)c1ccc(O)cc1 | inactive
CC(=O)Oc1c(C)c(C)c2c(c1C)CC[C@@](C)(CCC[C@H](C)CCC[C@H](C)CCCC(C)C)O2 | inactive
CC1(C)NC(=O)NC1=O | inactive
C[N+](C)(C)CCCCCC[N+](C)(C)C | inactive
CCCCCC/C=C/CCCCCCCC(=O)O | inactive
CC(C)=CCl | inactive
C/C=C1/CC2C=CC1C2 (configuration not stated) | inactive
COC(=O)c1ccccc1O | inactive
CC(=O)Oc1ccc(C)cc1 | inactive
CC(C)=CCO | inactive
C=C(C)C(=O)OCC(CC)(COC(=O)C(=C)C)COC(=O)C(=C)C | inactive
S=c1nc[nH]c2nc[nH]c12 | 9.99 µM (active) and 7.93 µM (active)
NC(CO)(CO)CO | inactive
CCCCCCCC(=O)OCC(O)CO (configuration not stated) | inactive
CCCCCCCCCCCCCC(=O)O | inactive
CC(=O)c1nccs1 | inactive
Cc1cc(C2(c3cc(C)c(O)cc3C)OS(=O)(=O)c3ccccc32)c(C)cc1O | inactive
CC12CCC(CC1)C(C)(C)O2 | inactive
COc1cc(C=O)ccc1O | inactive
O=C(O)c1cn(-c2ccc(F)cc2)c2cc(N3CCNCC3)c(F)cc2c1=O | inactive

Molecular target: 5-hydroxytryptamine receptor 2A (Homo sapiens) (UniProt P28223)
Sequence (P28223 whole entry, looked up): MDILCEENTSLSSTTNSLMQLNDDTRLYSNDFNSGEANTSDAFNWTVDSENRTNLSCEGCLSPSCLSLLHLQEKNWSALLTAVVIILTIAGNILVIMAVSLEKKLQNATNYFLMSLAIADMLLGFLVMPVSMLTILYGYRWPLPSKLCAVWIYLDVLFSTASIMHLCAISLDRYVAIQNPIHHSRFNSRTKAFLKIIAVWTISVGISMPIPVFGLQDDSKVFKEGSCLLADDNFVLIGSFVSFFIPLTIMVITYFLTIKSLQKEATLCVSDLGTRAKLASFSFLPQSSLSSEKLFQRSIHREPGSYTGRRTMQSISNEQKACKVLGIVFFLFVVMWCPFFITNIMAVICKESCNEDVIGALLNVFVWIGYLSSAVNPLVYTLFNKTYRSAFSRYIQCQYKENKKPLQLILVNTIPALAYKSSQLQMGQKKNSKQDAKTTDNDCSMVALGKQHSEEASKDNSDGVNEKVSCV
Test: 5-hydroxytryptamine receptor 2A (HTR2A) small molecule antagonists, cell-based qHTS assay (AID 1963586); further: nearly all actives have a fitted effect of over 45% in size
Details: HTR2A-CHO cells, DOI-induced calcium flux, fluorescence; series mostly up to 61.5 µM
Method in brief: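 CHO cells stably expressing human HTR2A were plated for 18 h at 37 C, then loaded with calcium dye for 1 h. Compounds were preincubated 5 min at room temperature before DOI (4 nM solution) was added. Kinetic fluorescence was read for 3 min.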

SMILES | Potency | activity, negative = inhibition
CCCCCCCCCCCCN | 5.94 µM (active) and inactive | –
CC(O)CC(C)(C)O (configuration not stated) | inactive | –
CCNc1ccccc1 | inactive | –
Nc1ccc(O)c(C(=O)O)c1 | inactive | –
O=C1CCc2ccccc2O1 | inactive | –
CC(=O)CCC=C(C)C | inactive | –
CCO[Si](CCCNC(N)=O)(OCC)OCC | inactive | –
C=C(C)C(=O)OCCOC(=O)C(=C)C | inactive | –
CC1(C)NC(=O)N(c2ccc([N+](=O)[O-])c(C(F)(F)F)c2)C1=O | inactive | –
O=S(=O)(O)c1ccc(O)cc1 | inactive | –
CC(=O)Oc1c(C)c(C)c2c(c1C)CC[C@@](C)(CCC[C@H](C)CCC[C@H](C)CCCC(C)C)O2 | inactive | –
CC1(C)NC(=O)NC1=O | inactive | –
C[N+](C)(C)CCCCCC[N+](C)(C)C | inactive | –
CCCCCC/C=C/CCCCCCCC(=O)O | inactive | –
CC(C)=CCl | inactive | –
C/C=C1/CC2C=CC1C2 (configuration not stated) | inactive | –
CC(=O)Oc1ccc(C)cc1 | inactive | –
CC(C)=CCO | inactive | –
C=C(C)C(=O)OCC(CC)(COC(=O)C(=C)C)COC(=O)C(=C)C | inactive | –
CC(C)(CO)CO | inactive | –
CCCCCCCC(=O)OCC(O)CO (configuration not stated) | inactive | –
CCCCCCCCCCCCCC(=O)O | inactive | –
O=C(OCc1ccccc1)c1ccccc1 | inactive | –
CN(C)c1ccc(C(=C2C=CC(=[N+](C)C)C=C2)c2ccccc2)cc1 | inactive | –
Cc1ccc(C(=O)O)o1 | inactive | –
O=[Se](O)O | – | 3.34% [at 12.7 µM] (inactive)
CC(=O)c1nccs1 | inactive | –
Cc1cc(C2(c3cc(C)c(O)cc3C)OS(=O)(=O)c3ccccc32)c(C)cc1O | inactive | –
COc1cc(C=O)ccc1O | inactive | –
CC(=O)Nc1ccccc1 | inactive | –

Molecular target: 5-hydroxytryptamine receptor 2A (Homo sapiens) (UniProt P28223)
Test: 5-hydroxytryptamine receptor 2A (HTR2A) small molecule agonists, cell-based qHTS assay (AID 1963587); further: nearly all actives have a fitted effect of over 30% in size
Details: HTR2A-CHO cells, calcium flux fluorescence, agonist mode; series mostly up to 76.8 µM
Method in brief: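 CHO cells stably expressing human HTR2A, plated 18 h, loaded with calcium dye 1 h at 37 C. Agonist mode: compounds added and intracellular calcium fluorescence recorded kinetically for 2 min at 1 sec intervals.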

SMILES | Potency
CCCCCCCCCCCCN | 24.5 µM (active) and inactive
CC(O)CC(C)(C)O (configuration not stated) | inactive
O=C(c1ccc(O)cc1)c1ccc(O)cc1O | inactive
CCNc1ccccc1 | inactive
Nc1ccc(O)c(C(=O)O)c1 | inactive
O=C1CCc2ccccc2O1 | inactive
CC(=O)CCC=C(C)C | inactive
CCO[Si](CCCNC(N)=O)(OCC)OCC | inactive
C=C(C)C(=O)OCCOC(=O)C(=C)C | inactive
CC1(C)NC(=O)N(c2ccc([N+](=O)[O-])c(C(F)(F)F)c2)C1=O | inactive
O=S(=O)(O)c1ccc(O)cc1 | inactive
CC(=O)Oc1c(C)c(C)c2c(c1C)CC[C@@](C)(CCC[C@H](C)CCC[C@H](C)CCCC(C)C)O2 | inactive
CC1(C)NC(=O)NC1=O | inactive
C[N+](C)(C)CCCCCC[N+](C)(C)C | inactive
CCCCCC/C=C/CCCCCCCC(=O)O | inactive
CC(C)=CCl | inactive
C/C=C1/CC2C=CC1C2 (configuration not stated) | inactive
CC(=O)Oc1ccc(C)cc1 | inactive
C=C(C)C(=O)OCC(CC)(COC(=O)C(=C)C)COC(=O)C(=C)C | inactive
CC(C)(CO)CO | inactive
CCCCCCCC(=O)OCC(O)CO (configuration not stated) | inactive
O=C(OCc1ccccc1)c1ccccc1 | inactive
CN(C)c1ccc(C(=C2C=CC(=[N+](C)C)C=C2)c2ccccc2)cc1 | inactive
Cc1ccc(C(=O)O)o1 | inactive
CC(=O)c1nccs1 | inactive
Cc1cc(C2(c3cc(C)c(O)cc3C)OS(=O)(=O)c3ccccc32)c(C)cc1O | inactive
COc1cc(C=O)ccc1O | inactive
CC(=O)Nc1ccccc1 | inactive
